# Bioassay records deposited in PubChem BioAssay by National Center for Advancing Translational Sciences (NCATS).
# Pf growth 96h = P. falciparum growth inhibition at 96 hours. P. falciparum luciferase reporter growth, 96 h. Potency, µM (series often up to 28.7 µM), for the others: at the highest dose activity change, negative = inhibition, most hits filed as inhibitors. 6.9% of 320,000 active. AID 504834; active = well fitted inhibition curve with a large enough effect; inconclusive = small, poorly fitted or top-dose-only effect, or another doubt; inactive = no such curve, though single readings can be large or run the other way; also: potency is read from the fitted curve at half-maximal effect; % is scaled to controls: 0 for no effect and ±100 for the full control effect
#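 Readout is luminescence from an integrated firefly luciferase in P. falciparum. Red cells, 2% hematocrit and 0.05% parasitemia final, were cultured with compound through two parasite generations (96 hours) at 37 C, 5% CO2.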
# Shiga toxin inh = blocks Shiga toxin action in Vero cells | inhibition, % at 38.7 µM | Vero cells, Shiga toxin protein synthesis inhibition reporter | 9.2% of 290,000 active | AID 2315; in the data active = inhibition mostly above about 28%, no sharp cut-off; inactive = mostly below about 43%; also: 0% is about no effect
# Cycloheximide cs = counter-screen for Shiga toxin inhibitors: cycloheximide protein synthesis inhibition. cell reporter, cycloheximide protein synthesis inhibition counterscreen. max response, %. 12% of 300,000 active; in the data active = max response mostly above about 13%, no sharp cut-off; inactive = mostly below about 14%; also: read at 38.3 µM for the half of the compounds with a filed dose; 0% is about no effect
# SARS PLP yeast = inhibitors of SARS-CoV papain-like protease in yeast; S. cerevisiae expressing SARS-CoV PLpro, growth rescue; Potency, µM (top dose mostly 32.9 µM), for the others: at the top dose activity, positive = growth rescue, most hits filed as activators; 0.19% of 330,000 active; also: potency is read from the fitted curve at half-maximal effect; 0% is about no effect; nearly all actives have a fitted effect of over 55% in size
# Pf growth 48h = P. falciparum growth inhibition at 48 hours (one generation) | P. falciparum luciferase growth in erythrocytes, 48 h | Potency, µM (top dose mostly 28.7 µM), inactives show at the top dose activity change, negative = inhibition, most hits filed as inhibitors | 5.9% of 310,000 active | AID 504832; active = well fitted inhibition curve with a large enough effect; inconclusive = small, poorly fitted or top-dose-only effect, or another doubt; inactive = no such curve, though single readings can be large or run the other way; also: potency is read from the fitted curve at half-maximal effect; % is scaled to controls: 0 for no effect and ±100 for the full control effect
#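 Firefly luciferase activity from engineered P. falciparum reports growth; inhibitors lower the luminescent signal. Cultures contained 2% hematocrit erythrocytes at 0.1% final parasitemia.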
# NS1 function inh = inhibitors of influenza NS1 protein function. AID 2326. Potency, µM (highest dose often 46.1 µM), for inactives: at the top dose activity, positive = more growth. 0.4% of 270,000 active; also: potency is read from the fitted curve at half-maximal effect; actives are rising curves; nearly all actives have a fitted effect of over 50% in size
#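 Growth recovery, yeast-based: influenza A NS1 expressed in S. cerevisiae causes slow growth, and suppressors are detected by OD600. The parent strain without NS1 is used as positive control.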
# Starred values were filed as active, the others as inactive; ? = inconclusive; · = no result given; [ ] = another dose, or the depositor's remark. Hits are enriched below; roughly 21% of the tested compounds scored in any of these assays. Unless noted, calls follow the shape of the full dose curve.
SMILES,Pf growth 96h,Shiga toxin inh,Cycloheximide cs,SARS PLP yeast,Pf growth 48h,NS1 function inh
COC(=O)c1ccc(COC(=O)CNS(=O)(=O)c2ccc(C)cc2)cc1,0%,81*,33*,-8%,99%,·
COCCOC(=O)C1=C(C)NC(=O)NC1c1cn(-c2ccccc2)nc1-c1cccs1 (configuration not stated),50%,10,1,12%,-20%,-7%
CCC(C)(C)NC(=O)C(c1cccn1C)N(C(=O)Cn1nnc2ccccc21)c1ccc(OC)cc1OC (configuration not stated),6%,13,5,11%,8.3µM*,-9%
O=[N+]([O-])c1ccc(O)c(C=Nc2ccc3nc(-c4ccccc4)[nH]c3c2)c1,1.5µM*,70*,28*,-41%,-9%,-28%
CCOc1ccc(-n2c(=S)sc3c(=O)[nH]c(SCC(=O)C(C)(C)C)nc32)cc1,?,-8,-2,0%,?,·
CN(C)S(=O)(=O)N(CC(=O)Nc1ccc(S(=O)(=O)N2CCCC2)cc1)c1ccccc1,-15%,-1,-3,1%,-28%,-6%
O=C(CCS(=O)(=O)c1ccccc1)Nc1ccccc1F,233%,37,14,1%,29%,0%
COc1ccc(C(=O)C2CCCN(Cc3cn(C)nc3-c3ccccc3)C2)cc1F (configuration not stated),9.3µM*,-6,-3,-1%,?,1%
COc1cccc(Cn2nc3c4cc(F)ccc4n(Cc4ccc(F)cc4)cc-3c2=O)c1,1.7µM*,12,1,-1%,-1%,5%
c1ccc(-c2cc(N3CCCCCC3)n[nH]2)cc1,15%,151*,48*,0%,?,?
C=CCNc1ncnc2c1cnn2-c1ccc(OC)cc1,3%,61*,30*,7%,292%,-13%
COc1ccc(NC(=S)N2CCN(C(=O)c3ccccc3)CC2)cc1,14%[1.15 µM],29,0,1%,16%,-2%
Cc1ccc(-n2nc3c(=O)n(CC(=O)NCCc4ccco4)nc(C)c3c2C)cc1,8.3µM*,-15,17,6%,25%,2%
O=C(/C=C/c1ccccc1Cl)Nc1ccc(Cl)cn1,-19%,48*,23,0%,222%,·
O=C(COc1ccccc1)N=C1SC2CS(=O)(=O)CC2N1CCc1ccccc1 (configuration not stated),?,-10,-7,11%,-12%,14%
COc1ccc(OC)c(NC(=O)COC(=O)c2n[nH]c3ccccc23)c1,-20%,·,·,-3%,?,·
CCn1cc(C(=O)OCC(=O)c2cc(C)n(-c3ccc(OC(F)F)cc3)c2C)c(=O)c2ccc(C)nc21,?,-7,-1,-23%,-17%,13%
Cc1ccc(C(C)NC(=S)NC2CCCCC2)c(C)c1 (configuration not stated),5.2µM*,-8,-3,-5%,10µM*,-104%
O=C(N/N=C/C(Br)=C/c1ccccc1)c1cnccn1,?,99*,50*,-5%,?,-7%
CC/C(=C\C=C\[C@@H]1C=C[C@@H]2CCC[C@H]2[C@@H]1C(=O)c1ccc[nH]1)[C@@H]1O[C@@H]([C@@H](C)C(=O)O)CC[C@@H]1C,?,11,1,-93%,2.6µM*,-33%
Cc1cc(NC(=O)c2ccc3c(c2)C(=O)N(CCC(C)C)C3=O)no1,9%,-5,1,·,11%,-8%
c1ccc2[nH]c(CSc3ncnc4c3oc3ccccc34)nc2c1,43%,62*,16*,-16%,-6%,-115%
O=C(NC1CCCC1)C(c1ccc(N2CCOCC2)cc1)N(Cc1ccco1)C(=O)c1ccco1 (configuration not stated),·,-18,14,-5%,?,-1%
N=C1CCC(=N)c2c1c(O)c1ccccc1c2O,?,4,13*,-4%,?,-31%
CC1C(=O)N2CCCc3cc(S(=O)(=O)N(C)c4ccccc4)cc1c32 (configuration not stated),-2%,-6,-3,1%,?,14%
SMILES,Pf growth 96h,Shiga toxin inh,Cycloheximide cs,SARS PLP yeast,Pf growth 48h,NS1 function inh
O=C(/C=C/c1ccccc1Cl)NNC(=O)c1cccs1,18%,46,32*,0%,1%,·
COC(=O)C(C)N1C(=O)S/C(=C\c2cc(C)n(-c3ccccn3)c2C)C1=O (configuration not stated),28%,90*,43*,4%,·,2%
COc1ccc(C2=NN(C(=O)CN3CCOCC3)C(c3nc4ccccc4[nH]3)C2)cc1 (configuration not stated),35%,105*,56*,-4%,81%,·
CCCCn1nnnc1NCc1cccc(OC)c1OC,?,-17,-3,1%,18%,1%
CC(=O)N/C(N)=N/c1nc2cc([N+](=O)[O-])ccc2o1,125%,81,27*,-1%,101%,8%
CCOc1ccc(NC(=O)c2ccc(NC(=O)c3ccc(CN4CCOCC4)cc3)cc2)cc1,12%,32,6,0%,-17%,0%
C=C(C)c1cccc(C(C)(C)NC(=O)Nc2cccnc2)c1,4.7µM*,-7,-1,0%,?,1%
Cc1ccc(SCCCCN2CCOCC2)cc1,-13%,17,6.9*,-8%,32%,-6%
O=c1c2ccccc2nnn1CSc1ccccc1F,359%,55*,63*,1%,290%,-15%
CC[C@]12c3[nH]c4ccccc4c3CCN1C(=O)C(CC(=O)NCCc1ccccn1)C[C@@H]2C(=O)N1CCN(C(=O)c2ccco2)CC1 (some centres not stated),·,·,·,2%,·,·
O=c1[nH]cc(S(=O)(=O)N2CCOCC2)c(=O)[nH]1,8%,·,·,1%,50%,·
CCNc1nc(NC(C)C)nc(SCCOc2ccc(C)cc2)n1,?,16,10,-23%,-21%,-1%
Cc1ccccc1NS(=O)(=O)c1cc(OCC(N)=O)c(C)cc1Cl,10µM*,-6,-1,-1%,55%,-2%
Cc1cc(NCCN2CCOCC2)n2ncc(-c3ccccc3)c2n1,167%,41*,28*,2%,146%,-12%
CCOc1ccccc1N1Cc2ccccc2C1,·,-24,-4,0%,7.4µM*,0%
CCOc1ncccc1C(=O)OCC(=O)NCc1ccccc1,·,·,·,1%,·,·
CC(C)NC(=O)COc1ccc(OCc2ccccc2)cc1,0%,29,20*,-1%,4%,·
CCC1CCCCN1S(=O)(=O)c1ccc(S(=O)(=O)N(Cc2cccs2)C2CC2)cc1 (configuration not stated),29%,28,-1,-1%,8.3µM*,17%
C=CC[C@@H](CC(=O)N(CCO)Cc1ccccc1)C(=O)NCCOC(=O)[C@H](CC=C)CC(=O)OC(C)(C)C,·,·,·,-23%,·,·
CCOc1ccccc1C(=O)NC(C(=O)Nc1cccc(S(N)(=O)=O)c1)C(C)C (configuration not stated),-29%,-2,2,-2%,-23%,·
Cc1ccc(-c2nc3cc(N)ccc3o2)c(C)c1,213%,66*,33*,1%,274%,7%
CC(C)c1ccccc1NC(=O)Cn1c(/C=C/c2ccccc2)nc2ccccc21,88%,53*,36*,0%,88%,-6%
O=C(N/N=C/c1ccccc1F)C(=O)N1CCCCCC1,?,34*,24*,1%,31%,-16%
COc1ccccc1N1CCN(/N=C/c2cc(OC)c(OC(C)=O)c(OC)c2)CC1,?,·,-3,-1%,-25%,10%
O=C(NC(=S)Nc1cccc2c(O)cccc12)c1ccccc1[N+](=O)[O-],?,18,12,21%,8%,6%
